# Screening results as filed in PubChem BioAssay.
# CFTR F508del cor: CFTR F508del correction in bronchial cells | activity (quench increase), % at 7.58 µM | CFBE cells, YFP halide quenching; stimulated with forskolin plus potentiator P3; % fluorescence drop versus neutral controls | hit rate 0.36% among 350,000;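 active means mean added fluorescence quench of at least 8% versus neutral control, with both replicates also reaching 8%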;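 further: cells transiently co-express mutant CFTR-F508del with the halide-sensitive YFP; corrector assay measuring rescue of mutant channel to the surface after 24 h compound exposure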
# MPTP block: permeability transition pore inhibition; hit rate 1.4% among 360,000; isolated mouse mitochondria, Ca2+ swelling absorbance, 30 min; inhibition, % at 10 µM;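 active means inhibition of 50% or more, scaled per plate between neutral and stimulator controls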
# NRP1-CendR mod: alters CendR peptide binding to human NRP-1. O14786. FAM-RPARPAR peptide binding to NRP-1, fluorescence polarization. inhibition, % at 25 µM. hit rate 0.85% among 360,000;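 active means inhibition or corrected inhibition above about 18%, plus a signal ratio from 0.5 to 1.5, limit read from the data, passing the limit was not always enough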
# Target sequence (O14786 whole entry, looked up): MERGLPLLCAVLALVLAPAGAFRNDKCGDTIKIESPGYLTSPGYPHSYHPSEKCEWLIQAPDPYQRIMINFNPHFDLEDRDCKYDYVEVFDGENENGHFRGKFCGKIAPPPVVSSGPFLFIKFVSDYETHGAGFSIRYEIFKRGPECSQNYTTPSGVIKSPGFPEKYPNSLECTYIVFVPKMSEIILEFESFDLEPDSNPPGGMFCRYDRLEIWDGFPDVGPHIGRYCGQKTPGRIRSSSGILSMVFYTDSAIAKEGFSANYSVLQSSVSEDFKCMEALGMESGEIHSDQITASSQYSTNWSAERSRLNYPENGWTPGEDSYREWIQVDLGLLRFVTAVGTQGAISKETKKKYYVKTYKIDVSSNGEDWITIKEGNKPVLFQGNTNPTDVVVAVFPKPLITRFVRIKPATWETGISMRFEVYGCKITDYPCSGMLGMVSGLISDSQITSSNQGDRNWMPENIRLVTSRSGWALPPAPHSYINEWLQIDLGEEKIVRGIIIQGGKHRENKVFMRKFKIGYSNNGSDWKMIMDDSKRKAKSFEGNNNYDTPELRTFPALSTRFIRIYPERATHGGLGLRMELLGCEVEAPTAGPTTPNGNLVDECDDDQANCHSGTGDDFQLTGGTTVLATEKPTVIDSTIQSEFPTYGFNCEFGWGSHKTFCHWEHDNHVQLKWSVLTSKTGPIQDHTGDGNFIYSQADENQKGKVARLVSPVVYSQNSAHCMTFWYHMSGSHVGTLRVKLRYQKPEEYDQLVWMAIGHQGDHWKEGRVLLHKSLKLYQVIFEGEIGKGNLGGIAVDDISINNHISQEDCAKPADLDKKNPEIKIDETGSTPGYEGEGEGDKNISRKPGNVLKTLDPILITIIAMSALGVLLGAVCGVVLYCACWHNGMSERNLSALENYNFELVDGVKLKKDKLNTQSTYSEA
# ATG4B inh: blocks human ATG4B protease cleavage of LC3 substrate | Q9Y4P1 | ATG4B cleavage of LC3-PLA2, NBD-HPC fluorescence, 1 h | inhibition, % at 8.33 µM | hit rate 0.51% among 340,000 | AID 504462; in the data active means inhibition above about 40%
# SKN-1 inh: inhibitors of C. elegans SKN-1 | C. elegans VP596 Pgst-4::GFP/RFP ratio, acrylamide-induced, 24 h | inhibition, % at 21.8 µM | hit rate 0.49% among 360,000 | AID 624304;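 active means interference check ratio from 0.5 to 1.5 plus GFP to RFP signal ratio inhibition reaching or exceeding a fixed threshold, cut at about 30% in these data, passing the limit was not always enough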
# A number is an active result; – = inactive; · = not tested or not shown. Rows were chosen to be rich in hits. Some 2.7% of all compounds tested hit in one or more screens of this group.
SMILES,CFTR F508del cor,MPTP block,NRP1-CendR mod,ATG4B inh,SKN-1 inh
CCCC(C)NC(=O)CN(Cc1ccco1)S(=O)(=O)c1ccccc1 (stereo not drawn),–,–,23,–,–
O=S(=O)(c1ccc(Cl)c(NC(=S)N/N=C/c2ccc(O)cc2)c1)N1CCOCC1,·,–,–,–,–
COC(=O)C[C@H]1CC[C@@H]2[C@H](COc3ccc(NC(=O)NCc4ccccc4)cc3C(=O)N2C)O1,–,·,·,·,·
CCC(C(=O)Nc1ccc(OC)c(Cl)c1)c1ccccc1 (stereo not drawn),–,–,–,–,–
COC(=O)CNc1cc(S(=O)(=O)N2CCCCC2)ccc1Oc1cccc(C)c1,–,–,–,–,–
COC(=O)[C@]12C[C@H](CC(=O)NCc3ccc(C)o3)C(=O)N(Cc3ccc4c(c3)OCO4)C1=C[C@H](C(C)(C)C)O[C@@H]2C,–,·,·,·,·
CCOc1cc(CNCCN2CCOCC2)ccc1OCc1ccccc1Cl,–,–,–,–,–
CC(=O)c1ccc(-c2cnc3c(NC=O)cc(-c4ccc(C(=O)NC5CC5)cc4)cn23)cc1,–,–,–,·,–
O=C(CN1CCN(Cc2ccc3c(c2)OCO3)CC1)N1CCc2[nH]c3ccc(F)cc3c2C1,·,–,33.8,–,–
COc1ccc2[nH]c3c(c2c1)CCNC3=O,–,–,–,–,–
CC(Cl)C(=O)c1c(N)n(C)c(=O)n(C)c1=O (stereo not drawn),–,–,40,–,–
COc1cc(C(=O)N2CCN(c3ccc([N+](=O)[O-])cc3)CC2)ccc1OCc1c(C)noc1C,·,–,19,–,–
CCc1sc(N(C(=O)Cc2ccccc2)c2cccc(F)c2)nc1-c1ccc(C)cc1,·,–,–,–,43.7
C[C@H](CO)N1C[C@H](C)[C@@H](CN(C)Cc2ccc(-c3ccccc3)cc2)Oc2ccc(NC(=O)C3CC3)cc2CC1=O,–,·,·,·,·
CN(C)CC(=O)Nc1ccc2c(c1)[C@H]1C[C@H](CC(=O)NCCc3ccccc3)O[C@@H](CO)[C@H]1O2,–,·,·,·,·
Cc1cc(C(=O)Nc2ccc(Nc3ccccc3)cc2)ccc1[N+](=O)[O-],–,–,–,–,–
CCCCCOc1ccc(/C(C)=N/NC2=NCCN2)cc1,–,–,–,–,–
C[C@H](CO)N1C[C@H](C)[C@H](CN(C)Cc2ccncc2)Oc2ccc(NS(=O)(=O)c3ccc(Cl)cc3)cc2C1=O,–,·,·,·,·
CNc1ccc2c3c(cccc13)C(=O)N(C)C2=O,20.4,–,–,–,–
COc1cccc(NC(=O)C[C@H]2CC[C@@H]3[C@@H](COc4ccc(NC(=O)C5CCC5)cc4C(=O)N3C)O2)c1,–,·,·,·,·
CCCCn1nc(NC(=O)CC)c2cc3cc(OC)ccc3nc21,9.6,–,–,–,–
c1cncc(CNc2ncnc3sc4c(c23)CCCC4)c1,–,–,–,–,–
O=S(=O)(c1ccc(NC(=S)N/N=C/c2ccc(O)c(O)c2)cc1)N1CCOCC1,–,–,–,–,–
Cc1cccc(CSc2nnc(-c3cnccn3)n2C)c1,–,–,37.8,–,–
CN1c2ccccc2C(C)(C)C12CC(c1ccc(S(=O)(=O)N3CCCCC3)cc1)=NO2 (stereo not drawn),·,–,19,–,–
SMILES,CFTR F508del cor,MPTP block,NRP1-CendR mod,ATG4B inh,SKN-1 inh
O=C(COC(=O)Cc1ccc(Cl)cc1)Nc1cc(S(=O)(=O)N2CCOCC2)ccc1N1CCCC1,·,–,44.4,–,–
CO[C@@H]1CN(C)C(=O)c2ccc(NC(C)=O)cc2OC[C@H](C)N(Cc2ccccc2C(=O)O)C[C@H]1C,–,·,·,·,·
Cn1nc(C(=O)NNC(=O)CCOc2ccc(C(C)(C)C)cc2)c2ccccc2c1=O,10,–,–,–,–
O=C(c1ccccn1)N1CC(=O)N2[C@H](CO)[C@@H](c3ccc(C#Cc4ccccc4)cc3)[C@H]2C1,–,·,·,·,·
N#CCCN(C(=O)Nc1ccccc1)c1ccccc1,·,–,28.0,–,–
COc1ccc2nc3c(cc2c1)c(NC(=O)c1cccs1)nn3CC(C)C,·,–,44.6,–,–
CCCOc1ccc(-c2nc(C#N)c(N3CCN(C)CC3)o2)cc1,·,–,34,–,–
CCCC#Cc1cnc2c(c1)C(=O)N([C@H](C)CO)C[C@@H](C)[C@H](CN(C)CCC)O2,–,·,·,·,·
CCOC(=O)C1Nc2ccccc2C2C(O)C(O)CC12 (stereo not drawn),–,–,27.4,–,–
COc1ccccc1/C=C/C(=O)NCC(=O)N/N=C(/C)c1ccco1,–,–,–,–,–
CO[C@H]1CN(C)C(=O)c2ccc(NS(=O)(=O)CC(F)(F)F)cc2OC[C@@H](C)N(Cc2nccs2)C[C@@H]1C,–,·,·,·,·
Cc1cc(C(=O)N/N=C/c2ccc3c(c2)OCO3)c2ccccc2n1,19,–,–,–,–
CCOc1ccc(NS(=O)(=O)c2cc(Cl)ccc2OC)cc1,·,–,22,–,–
COC(=O)c1ccc(NC(=O)COc2ccc(S(=O)(=O)N3CCCCC3)cc2)cc1,·,–,–,–,–
COc1ccc(C2CC(=O)Oc3cc(OC)ccc32)cc1 (stereo not drawn),–,–,–,–,–
CCCOc1ccc(C(=O)CCCC(=O)c2ccc(OCCC)cc2)cc1,8.3,–,–,–,–
CCOc1ccc(NC(=S)NC23CC4CC(CC(C4)C2)C3)cc1,–,–,–,–,–
O=C(O)c1ccc(S(=O)(=O)c2ccccc2)cc1,·,–,–,–,40.4
CCCNC(=O)N1CC2(CCN(CC3CC3)CC2)c2c([nH]c3cc(OC)ccc23)[C@@H]1CO,–,·,·,·,·
CCSC1(SCC)N=C(N)C2(C#N)C(c3ccc(F)cc3)C12C#N (stereo not drawn),·,–,–,–,–
COCc1c(C(=O)OCC(=O)NCCc2ccc(S(N)(=O)=O)cc2)oc2ccccc12,–,–,21,–,–
COC(=O)C[C@H]1CC[C@@H]2[C@H](COc3ccc(NC(=O)c4ccc(C(F)(F)F)cc4)cc3C(=O)N2C)O1,–,·,·,·,·
COc1ccc([C@H]2CC(=O)C=C(c3c(OC)cccc3OC)C2)cc1,11.3,–,–,–,–
O=C(C1CC1)N1CC(=O)N2[C@H](CO)[C@H](c3ccc(C4=CCCCC4)cc3)[C@@H]2C1,–,·,·,·,·
Cn1c(SCC(=O)N2CCc3ccccc3C2)nnc1-c1ccncc1,·,–,–,–,–
COc1cc(OC)cc(C(=O)N[C@H](C(=O)NC2CCCc3ccccc32)C(C)C)c1 (stereo partly drawn),–,–,27.1,–,–
C[C@@H]1CCCCO[C@H](CN(C)Cc2ccncc2)[C@H](C)CN([C@H](C)CO)C(=O)c2cc(NC(=O)Nc3ccc4c(c3)OCO4)ccc2O1,–,·,·,·,·
O=C(Nc1ccc(Cl)cc1)C(c1ccccc1)N(CCO)CCO (stereo not drawn),·,–,–,–,36.8
Cc1ccc(CCNC(=O)c2coc3nc4ccccc4nc23)cc1,·,–,–,–,37
